Bioassay records: PubChem BioAssay, National Center for Advancing Translational Sciences (NCATS)
Compounds with a hit are over-represented: about 9.2% of the library has one in this group of screens.
FLuc modulator: inhibits or activates purified firefly luciferase, miR-21 counter-screen; AID 588342; purified FLuc, Km substrates, luminescence inhibition; Potency, µM (doses to about 57.5 µM), for inactives: top-dose activity change, negative = inhibition, most hits filed as inhibitors; P08659; 6.9% of 360,000 active;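 further: plate controls were vehicle for no effect and reference inhibitor for full effect; nearly all actives have a fitted effect of over 55% in size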
Target sequence (P08659 whole entry, looked up): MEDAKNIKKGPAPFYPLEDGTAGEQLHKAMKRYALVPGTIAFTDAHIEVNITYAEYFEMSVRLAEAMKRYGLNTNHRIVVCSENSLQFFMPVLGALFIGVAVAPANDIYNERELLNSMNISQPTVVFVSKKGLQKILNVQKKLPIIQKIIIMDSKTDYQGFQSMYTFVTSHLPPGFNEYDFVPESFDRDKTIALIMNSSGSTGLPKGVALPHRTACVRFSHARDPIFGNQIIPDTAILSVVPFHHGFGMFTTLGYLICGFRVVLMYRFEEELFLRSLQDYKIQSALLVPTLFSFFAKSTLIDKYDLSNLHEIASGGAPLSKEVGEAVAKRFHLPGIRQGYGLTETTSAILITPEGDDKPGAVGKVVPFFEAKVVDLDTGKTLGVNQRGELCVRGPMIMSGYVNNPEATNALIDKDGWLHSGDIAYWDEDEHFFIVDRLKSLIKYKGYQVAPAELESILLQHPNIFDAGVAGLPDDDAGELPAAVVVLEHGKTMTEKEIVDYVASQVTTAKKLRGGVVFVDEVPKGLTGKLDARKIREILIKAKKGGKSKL
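Biochemical qHTS of compounds, final roughly 60 µM downward over six points, against 10 nM purified firefly luciferase using Km concentrations of substrates (10 uM D-luciferin, 10 uM ATP) in Tris acetate pH 7.5 buffer; luminescence output.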
NPC1 prom act: activators of NPC1 promoter | 2.4% of 320,000 active | Potency, µM (series often up to 9.22 µM), for inactives: top-dose activation, usual class: activators | Huh7 NPC1 promoter luciferase reporter, 24 h; further: % of control where 0% means no effect; nearly all actives have a fitted effect of over 60% in size
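NPC1 promoter–luciferase Huh7 cells; 24 h compound; luminescence.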
SMN2 splice up: increases expression of the SMN2 splice variant; HEK293 SMN2-luciferase splicing reporter, luminescence, 30-36 h; Potency, µM (doses to about 46.1 µM), without a hit: at the top dose activity change, positive = activation, usual class: activators; 2.8% of 210,000 active; AID 1458; further: % of control where 0% means no effect; nearly all actives have a fitted effect of over 55% in size
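HEK293 cells carry an SMN2 […]–luciferase reporter in which exon 7 inclusion puts luciferase in frame. Cells were plated 10-12 h before compound addition, then incubated 30-36 h at 37C. ONE-Glo luminescence was read; sodium butyrate at 4.5 mM final served as control.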
ELG1 DNA repair: inhibitors of ELG1-dependent DNA repair in HEK293T cells; HEK293T ELG1-luciferase reporter, luminescence, 16 h; DNA damage induced by 5-fluorouridine; Potency, µM (top dose mostly 46.1 µM), inactives show at the highest dose activity change, negative = inhibition, usual class: inhibitors; 2.3% of 330,000 active; AID 504467; further: on the % scale 0 is the no-effect control and ±100 the full control effect; nearly all actives have a fitted effect of over 55% in size
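DMSO vehicle served as the neutral condition. Each well held 2,000 cells given 5-fluorouridine plus compound; after 16 hr at 37 °C/5% CO2, ONE-Glo was added and luciferase measured 30 min later.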
Rab9 promoter act: activates the Rab9 promoter. 2.8% of 320,000 active. Potency, µM (series often up to 9.22 µM), for the others: at the highest dose activation, negative = inhibition, hits mostly activators. Huh7 Rab9 promoter-luciferase reporter, luminescence, 24 h; further: % of control where 0% means no effect; nearly all actives have a fitted effect of over 60% in size
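Measured in stably transfected Huh7 cells bearing a Rab9 promoter–luciferase construct: 24 h compound treatment at 37 °C, followed by luminescence detection.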
ELG1 genotoxic: inducers of genotoxicity in HEK293T ELG1-luciferase cells. HEK293T ELG1-luciferase reporter, luminescence, 16 h. Potency, µM (titrated, usually from 46 µM), for the others: at the highest dose activity change, positive = activation, usual class: activators. 1.3% of 330,000 active. AID 504466; further: % of control where 0% means no effect; nearly all actives have a fitted effect of over 60% in size
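Cells (2,000/well) expressing the ELG1-luciferase fusion are dosed by pin tool and kept 16 hr at 37 °C, 5% CO2. Signal comes from ONE-Glo luciferase reagent after 30 min at room temperature.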
An asterisk follows results filed as active; ? = inconclusive; . = no result given; [ ] = remark or other dose. The call rests on the fitted dose curve; in most records, active means well fitted curve in the direction sought with a large enough effect; inconclusive means small, poorly fitted or top-dose-only effect, or another doubt; inactive means no such curve, though single readings can be large; an effect the other way counts as inactive or inconclusive. Potency means the concentration at half of the fitted maximal effect.

SMILES	FLuc modulator	NPC1 prom act	SMN2 splice up	ELG1 DNA repair	Rab9 promoter act	ELG1 genotoxic
Cc1ccc(S(=O)(=O)n2nc(-c3ccco3)nc2SCc2ccccc2)cc1	24µM*	18%	16µM*	?	22%	15%
Cc1ccc(C)c(N(C)C(=O)CCS(=O)(=O)c2cccc3nonc23)c1	-1%	1%	.	?	-3%	6%
COc1ccc(C)cc1S(=O)(=O)N1CCN(c2cccc(Cl)c2)CC1	-8%	.	-17%	.	.	.
O=C(Nc1cccc(S(=O)(=O)N2CCCC2)c1)c1ccc2ccccc2n1	?	-4%	-58%	21µM*	-2%	-12%
CCOc1cc(N2CCOCC2)c(OCC)cc1NC(=O)COc1cccc(CC)c1	8%	-3%	.	23µM*	-12%	-7%
CCOc1ccc(C(CC(=O)O)NC(=O)C(CC)c2ccccc2)cc1 (centres undefined)	1%	1%	.	-11%	0%	0%
O=c1c2oc3ccccc3c2n(Cc2ccccc2F)c(=O)n1Cc1ccco1	0%	.	.	.	.	.
COc1ccc(-c2nc(SCC(=O)Nc3ccc4c(c3)OCO4)c(-c3ccc(F)cc3)[nH]2)cc1OC	-12%	.	12%	.	.	.
COc1ccc(-c2noc(-c3ccccc3-c3ccccc3)n2)cc1	?	0%	-9%	3%	-7%	1%
Cc1ccc(C(=O)N/C(=C/c2ccco2)C(=O)OCN2C(=O)c3ccccc3C2=O)cc1	11µM*	-2%	-1%[1.84 µM]	16%	-3%	2%
Cc1ccc(NC(=O)C2CCCN(S(=O)(=O)c3ccc(F)cc3)C2)cc1 (centres undefined)	-7%	.	-13%	.	.	.
COc1cccc(Cn2cccc(NC(=O)Nc3ccc(C#N)cc3)c2=O)c1	?	-15%	-60%	-15%	-3%	-3%
Cn1cccc1C(=O)NCCc1ccc(Cl)cc1	15µM*	2.8µM*	.	?	2.5µM*	?
Cc1cc(-c2nnc(CSc3nnc(NC(=O)c4ccc(C(C)(C)C)cc4)s3)o2)ccc1[N+](=O)[O-]	1.7µM*	2.5µM*	.	?	?	?
Cc1cc(C)nc(N=Nc2c(O)n(Cc3ccc(Cl)cc3)c3ccccc23)n1	?	0%	3%	23µM*	-2%	0%
CN(C)c1ccc(/C=N/NC(=O)c2ccc3nc[nH]c3c2)cc1	13µM*	3%	.	?	18%	9%
Fc1ccc(-c2csc(-c3nc(-c4ccc(Br)s4)cs3)n2)cc1	2%	.	-1%	.	.	.
O=C(Nc1ccc2c(c1)OCCO2)c1ccc(Cl)c([N+](=O)[O-])c1	?	-3%	18µM*	?	-1%	?
COc1ccc(C(=O)Nc2nnc(C)s2)cc1	13µM*	.	11µM*	.	.	.
O=[N+]([O-])c1ccc(-c2ncc(-c3ccc(Br)cc3)o2)cc1	?	?	.	?	?	13%
c1ccc2sc(SN3CCOCC3)nc2c1	24µM*	0%	-6%	21%	0%	4%
CC1(C)Cc2c(sc3nc(-c4cc5ccccc5o4)n(N)c(=O)c23)CO1	6µM*	3.2µM*	11µM*	?	2.8µM*	1%
COc1cc2ccccc2cc1C(=O)Nc1ccc(O)cc1	1.1µM*	1.4µM*	.	?	2µM*	10µM*
COC(=O)c1ccc(NC(=O)c2ccc3nccnc3c2)cc1	?	2%	.	-7%	2%	-7%
COc1ccc(/C=N/NC(=O)c2ccc3c(c2)OCO3)c(C(=O)O)c1OC	-8%	-2%	.	7%	0%	3%
SMILES	FLuc modulator	NPC1 prom act	SMN2 splice up	ELG1 DNA repair	Rab9 promoter act	ELG1 genotoxic
O=C(N/N=C/c1cccnc1)c1ccc([N+](=O)[O-])cc1Cl	?	-1%	.	13%	-3%	-2%
CN(C)Cc1ccccc1-c1cncnc1Nc1ccc(F)cc1	.	.	-10%	.	.	.
COc1ccc(N2CCN(C(=O)CCCSc3nc4ccccc4[nH]3)CC2)cc1	3%	-1%	-67%	23µM*	-2%	-15%
Cc1ccc(Nc2c(-c3ccccn3)nc3cccc(C)n23)cc1	-12%	-17%	-95%	?	-24%	-22%
COc1cccc(OCc2cc(C(=O)N(C)Cc3nccn3C)no2)c1	19µM*	2.8µM*	.	?	1.8µM*	?
Cc1ccc2oc(=O)c(-c3nc4ccc(C)cc4[nH]3)cc2c1	3%	.	.	.	.	.
COc1ccc(-c2noc(-c3ccc(Br)o3)n2)cc1	2.4µM*	3.2µM*	.	?	2µM*	?
COC(=O)C1CCCCN1C(=O)c1cc(COc2cccc3cnccc23)on1 (centres undefined)	-3%	-26%	.	1.5µM*	-31%	-11%
COc1ccc(CCNC(=O)CCS(=O)(=O)c2cc(Br)cc3c2N(C(C)=O)CC3)cc1OC	1%	.	-1%	.	.	.
CCSC1=N/C(=C\c2ccc3c(c2)OCO3)C(=O)S1	-19%	-1%	.	0%	1%	3%
Cc1ccc2c(c1)c(=O)c(C(=O)c1ccccc1)cn2Cc1ccccc1F	-8%	.	-2%	.	.	.
O=C(COc1ccc(Cl)cc1[N+](=O)[O-])N/N=C/c1cccs1	?	-2%	-3%	4%	0%	0%
Cc1ccc(CC(=O)Nc2ccc(C(=O)N3CCCCC3)cc2)cc1	3%	7%	.	0%	1%	-5%
Cc1c(NS(C)(=O)=O)cccc1-c1nc2ccccc2s1	8.5µM*	.	.	.	.	.
COc1cccc(N(CC(=O)NCc2ccco2)C(=O)CCC(=O)Nc2nccs2)c1	0%	-3%	.	-23%	0%	-5%
COc1ccc(CCN2C(=O)c3[nH]nc(-c4ccccc4O)c3C2c2ccc(O)c(OC)c2)cc1 (centres undefined)	4%	.	5%	.	.	.
CCOC(=O)C1(Cc2cccc(OC)c2)CCN(Cc2ccccc2)CC1	2%	0%	.	?	-1%	-12%
